In PubChem BioAssay (NCATS):
Records with an inconclusive call do not appear. Calls of active or inactive are those of the source. Calls come from the whole dose curve; as a rule, active = well fitted curve in the direction sought with a large enough effect in the repeat runs; inconclusive = weak or mixed curves; inactive = no such curve, though single readings can be large; an effect the other way counts as inactive or inconclusive.

Columns and labels:
[1] = target: Cytochrome P450 2D6 (Homo sapiens) (UniProt P10635); test: Cytochrome P450 family 2 subfamily D member 6 (CYP2D6) small molecule antagonists: luciferase biochemical (cell-free) qHTS assay (AID 1645840)
How it was run: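 P450-Glo CYP2D6 system: proluciferin substrate converted by enzyme to luciferin, read by luminescence proportional to activity. Enzyme-substrate mix with compound 10 min at room temperature, then NADPH regeneration 1 h before detection reagent.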

[2] = target: Cytochrome P450 2C9 (Homo sapiens) (UniProt P11712); test: Cytochrome P450 family 2 subfamily C member 9 (CYP2C9) small molecule antagonists: luciferase biochemical (cell-free) qHTS assay (AID 1645842)
How it was run: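 P450-Glo CYP2C9 system: proluciferin substrate with enzyme in mix containing 0.4% BSA, 10 min at room temperature, then NADPH regeneration solution added and incubated 1 h at 37C. Detection reagent stopped reaction; luminescence read after 20 min as RLU.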
Note: nearly all actives have a fitted effect of over 55% in size.
Potency is the fitted concentration of half-maximal effect.

Cytochrome P450 2C9 (Homo sapiens), sequence (P11712 whole entry, looked up): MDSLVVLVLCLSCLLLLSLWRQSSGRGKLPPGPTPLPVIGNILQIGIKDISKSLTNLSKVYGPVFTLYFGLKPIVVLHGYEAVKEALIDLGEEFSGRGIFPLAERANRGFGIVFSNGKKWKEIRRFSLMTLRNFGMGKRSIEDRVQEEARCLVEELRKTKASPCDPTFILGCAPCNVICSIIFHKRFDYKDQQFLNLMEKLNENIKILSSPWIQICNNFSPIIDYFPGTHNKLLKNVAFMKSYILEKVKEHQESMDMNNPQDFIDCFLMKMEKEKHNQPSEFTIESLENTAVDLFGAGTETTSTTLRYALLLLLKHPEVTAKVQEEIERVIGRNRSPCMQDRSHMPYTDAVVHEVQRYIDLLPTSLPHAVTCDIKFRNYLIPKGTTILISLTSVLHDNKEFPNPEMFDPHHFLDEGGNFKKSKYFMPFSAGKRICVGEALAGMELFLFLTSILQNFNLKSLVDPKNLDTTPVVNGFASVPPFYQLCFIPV
Cytochrome P450 2D6 (Homo sapiens), sequence (P10635 whole entry, looked up): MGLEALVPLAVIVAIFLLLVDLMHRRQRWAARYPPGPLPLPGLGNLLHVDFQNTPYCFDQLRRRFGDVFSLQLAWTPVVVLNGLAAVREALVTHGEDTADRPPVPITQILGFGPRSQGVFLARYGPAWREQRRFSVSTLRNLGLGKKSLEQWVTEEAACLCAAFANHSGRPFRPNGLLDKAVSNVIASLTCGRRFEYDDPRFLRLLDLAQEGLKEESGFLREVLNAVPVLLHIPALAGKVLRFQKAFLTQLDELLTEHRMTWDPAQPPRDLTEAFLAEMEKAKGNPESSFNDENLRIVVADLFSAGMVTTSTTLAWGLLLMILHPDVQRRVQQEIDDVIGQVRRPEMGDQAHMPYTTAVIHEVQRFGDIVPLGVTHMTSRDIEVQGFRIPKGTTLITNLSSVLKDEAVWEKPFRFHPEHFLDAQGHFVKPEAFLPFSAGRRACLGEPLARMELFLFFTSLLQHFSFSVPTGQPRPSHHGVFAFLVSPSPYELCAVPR

SMILES | Potency [1] | Potency [2]
COc1ccccc1C(=O)Oc1ccc(C(c2c(C)[nH][nH]c2=O)c2c(C)[nH][nH]c2=O)cc1 | inactive | 10.7 µM (active)
Cc1ccnc(NC(c2cccc(O)c2)c2ccc3ccc(C)nc3c2O)c1 (stereo not given) | 13.5 µM (active) | 9.52 µM (active)
CCCNC(=O)C1CCC(Cn2c(=O)c3sccc3n(CC(=O)NCc3ccccc3)c2=O)CC1 (stereo not given) | inactive | 6.01 µM (active)
CCCCn1cnc2cc(NCc3ccccc3Cl)ccc21 | 0.12 µM (active) | 2.13 µM (active)
COc1cc(C(c2c(C)[nH][nH]c2=O)c2c(C)[nH][nH]c2=O)ccc1OC(=O)c1cccc(C)c1 | inactive | 12 µM (active)
COc1ccc(C(=O)Nc2nc3ccccc3n2CCOc2ccc(Cl)cc2)cc1 | inactive | 26.8 µM (active)
COC(=O)c1cc(S(C)(=O)=O)ccc1OC | inactive | inactive
CCOC(=O)c1ccc(NC(=O)c2cc(=O)c3ccc(C)c(C)c3o2)cc1 | inactive | inactive
NS(=O)(=O)c1ccc(Cc2c(-c3cccc(-c4ccccc4)c3)nn(-c3nc(C(=O)O)cs3)c2C2CC2)cc1 | 21.3 µM (active) | 23.9 µM (active)
O=C(Cn1c(=O)n(-c2ccc(Cl)cc2)c(=O)c2oc3ccccc3c21)Nc1ccccc1 | 0.849 µM (active) | 4.77 µM (active)
CCc1ccc(CNC(=O)C2CCCN(c3nnc(C)c4c(C)n(-c5ccc(OC)cc5)nc34)C2)cc1 (stereo not given) | 7.56 µM (active) | 1.69 µM (active)
COc1cc(=O)n2c(c1C(=O)NCc1ccc3c(c1)OCO3)CCN(C(=O)c1ccc(C)cc1C)CC2 | 10.7 µM (active) | 19 µM (active)
O=C(Cn1c(=O)n(Cc2ccco2)c(=O)c2oc3ccccc3c21)Nc1ccccc1 | 0.756 µM (active) | 4.77 µM (active)
COc1ccccc1CNC(=O)CCC1N=C2c3ccccc3N=C(SCC(=O)NCCc3ccc(OC)c(OC)c3)N2C1=O (stereo not given) | inactive | 0.301 µM (active)
Cc1cc(-c2nc(CN3CCC(C(=O)NCCCN4C[C@H](C)C[C@H](C)C4)CC3)co2)ccc1F | 0.952 µM (active) | inactive
Cc1ccc(-n2c(SCc3ccccc3C)nc3[nH]ncc3c2=O)cc1C | 12 µM (active) | 21.3 µM (active)
CC(C)OCc1cc(CN2CCN(c3cccc(C(F)(F)F)c3)CC2)c(O)c2ncccc12 | inactive | 12 µM (active)
Cc1ccccc1-n1c(SCc2ccc(Cl)cc2)nc2[nH]ncc2c1=O | 21.3 µM (active) | 2.39 µM (active)
Cc1ccc(S(=O)(=O)N2CCc3cc(C(=O)Nc4ccc(C(F)(F)F)cc4)ccc32)cc1 | inactive | 1.51 µM (active)
CCOc1ccccc1NC(=O)CSc1nc2ccccc2c2nc(CCn3cncc3C)nn12 | 10.7 µM (active) | 0.952 µM (active)
CCc1ccc(OCCn2c(C3CC(=O)N(Cc4ccc(F)cc4)C3)nc3ccccc32)cc1 (stereo not given) | 3.01 µM (active) | inactive
CCOc1ccc(CCNC(=O)C2CCCN(c3nnc(C)c4c(C)n(-c5ccccc5)nc34)C2)cc1 (stereo not given) | 4.77 µM (active) | 3.01 µM (active)

SMILES | Potency [1] | Potency [2]
Cc1ccc(C)c(N2CCN(C(=O)C3CCN(S(=O)(=O)c4ccc5[nH]c(=O)oc5c4)CC3)CC2)c1 | inactive | 2.13 µM (active)
Cc1ccc(NC(=O)CSc2nc3ccccc3c3nc(CCn4cncc4C)nn23)cc1F | 3.79 µM (active) | 0.536 µM (active)
COc1ccc(C(C#N)C(C)C)cc1OC (stereo not given) | inactive | inactive
Cc1ccc(CNC(=O)C(C)n2nc(C)c3sc4ccccc4c3c2=O)cc1 (stereo not given) | 13.5 µM (active) | 2.39 µM (active)
CCOc1ccccc1NC(=O)Nc1nnc(N2CCCC(C)C2)s1 (stereo not given) | inactive | 10.7 µM (active)
CCOc1ccc(-c2nonc2NC(=O)c2oc3c(C)c(C)ccc3c2C)cc1OCC | inactive | 0.379 µM (active)
COc1ccc(Cn2c(CCC(=O)Nc3cccc(OC)c3)nc3cccnc32)cc1 | 2.68 µM (active) | 4.77 µM (active)
CC1(C#N)CCN(c2c(C(=O)N3CCC(C(=O)C4CC4)CC3)cnc3c(F)cc(F)cc23)CC1 | 16.9 µM (active) | 9.52 µM (active)
COc1ccc(CC2c3cc(OC)c(OC)cc3CCN2CCC(=O)OCCCCCOC(=O)CCN2CCc3cc(OC)c(OC)cc3C2Cc2ccc(OC)c(OC)c2)cc1OC (stereo not given) | inactive | 21.3 µM (active)
COc1ccc(-c2nc(SCC(=O)Nc3ccc4c(c3)OCO4)c(-c3ccc(OC)cc3)[nH]2)cc1 | 5.35 µM (active) | 0.849 µM (active)
Cc1ccc(C)c(Nc2nc3nonc3nc2Nc2cccc(C)c2C)c1 | 10.7 µM (active) | inactive
CCOC(=O)c1ccc(NC(=O)CCn2c(=O)c3cccn3c3cccnc32)cc1 | inactive | 10.7 µM (active)
Cc1ccc2nc(-c3ccccn3)c(Nc3ccccc3C)n2c1 | 21.3 µM (active) | 1.9 µM (active)
Cc1ccc(-n2ncc3c(NCCCn4ccnc4)ncnc32)cc1Cl | 3.79 µM (active) | 0.601 µM (active)
COc1ccc(-n2ccn(CC(=O)Nc3ccc(C)c(C)c3)c(=O)c2=O)cc1OC | inactive | inactive
Cc1ccc(C)c(NC(=O)Cn2cc(C(=O)c3ccco3)c3ccccc32)c1 | 0.425 µM (active) | inactive
COc1ccc(CC(=O)NCC(c2cccs2)S(=O)(=O)c2ccc(Cl)cc2)cc1 (stereo not given) | 6.01 µM (active) | 2.39 µM (active)
CCc1ccc(-n2c(SCc3cccc(F)c3)nc3[nH]ncc3c2=O)cc1 | 12 µM (active) | 12 µM (active)
CC1(C#N)CCN(c2c(C(=O)N3CCN(C(=O)C4CC4)CC3)cnc3ccc(Cl)cc23)CC1 | inactive | 16.9 µM (active)
CCOC(=O)c1cc(S(=O)(=O)N2CCN(c3cc(Cl)ccc3C)CC2)[nH]n1 | 26.8 µM (active) | 1.2 µM (active)
Cc1cccc(NC(=O)CSc2nc3ccccc3c3nc(CCn4cncc4C)nn23)c1 | 3.01 µM (active) | 1.51 µM (active)
CCCCCCCCCCCCCCCC(=O)OC[C@H](O)[C@H]1OC(=O)C(=O)C1O (stereo not given in full) | inactive | 26.8 µM (active)

SMILES | Potency [1] | Potency [2]
C[C@H]1[C@@H](OC(=O)CCC(=O)O)O[C@@H]2O[C@]3(C)CC[C@H]4[C@H](C)CC[C@@H]1[C@@]24OO3 | inactive | inactive
CCOC(=O)c1ccc(NC(=O)CSc2cc(-c3ccccc3)nc(C)n2)cc1 | inactive | 0.952 µM (active)
COc1ccc(CCNC(=O)c2nc(SCc3ccccc3F)ncc2Cl)cc1OC | inactive | 0.379 µM (active)
Cc1ccc(NC(=O)Cn2c(=O)n(CCC(=O)N3CCc4ccccc4C3)c(=O)c3ccccc32)c(C)c1 | inactive | 0.338 µM (active)
COc1ccc(Cn2ccnc2SCC(=O)Nc2nc3ccccc3s2)cc1 | 9.52 µM (active) | 2.39 µM (active)
O=C(CSc1nccn1Cc1ccc(F)cc1)Nc1nc2ccccc2s1 | 10.7 µM (active) | 7.56 µM (active)
CC1=CC(O)=NS(=O)(=O)O1 | inactive | inactive
CCc1ccc(-c2nc(CSCC(=O)NCc3ccc(C)cc3)c(C)o2)cc1 | 15.1 µM (active) | 2.68 µM (active)
COc1ccc(Br)c2c1-c1nc(NC(=O)c3ccccc3SC)sc1C2 | inactive | inactive
COCCCNC(=O)C(=O)Nc1c2c(nn1-c1cccc(Cl)c1)CSC2 | inactive | 8.49 µM (active)
Nc1c(-c2nc(-c3ccc4c(c3)OCO4)cs2)c2ccccn2c1C(=O)c1ccccc1 | inactive | 0.425 µM (active)
N#C/C(=C/c1ccccc1Cl)c1nc2ccccc2c(=O)[nH]1 | inactive | 3.38 µM (active)
COc1ccccc1CNC(=O)C1CCCN(c2nc3ccccc3n3cccc23)C1 (stereo not given) | 2.68 µM (active) | 0.0674 µM (active)
COc1ccc(Cn2c(CCC(=O)Nc3ccc(C)c(C)c3)nc3cccnc32)cc1 | inactive | 7.56 µM (active)
COc1ccc(NC(=O)CSc2oc(-c3cccs3)nc2S(=O)(=O)c2ccc(Br)cc2)c(OC)c1 | inactive | 0.477 µM (active)
CCc1ccc(C2=CC(c3cccc(C)c3)n3c(nc4ccccc43)N2)cc1 (stereo not given) | 9.52 µM (active) | 6.01 µM (active)
CC1(C#N)CCN(c2c(C(=O)N3CCN(S(C)(=O)=O)CC3)cnc3ccc(F)cc23)CC1 | inactive | inactive
CC1=C(C(=O)NCc2cncn2C)C(c2ccccc2Cl)N=C(Nc2nc3ccccc3o2)N1 (stereo not given) | 9.52 µM (active) | 7.56 µM (active)
CCOc1cc(CNC(=O)c2ccc(C)c(NC(=O)c3nsc4ccccc34)c2)ccc1OC | inactive | 1.51 µM (active)
COc1ccc(CCNc2nc(SCc3cccc(F)c3)nc3ccccc23)cc1OC | 0.301 µM (active) | 0.756 µM (active)
Cc1ccc(Cn2c(SCC(=O)NCc3ccccc3)nc3ccsc3c2=O)cc1 | 6.01 µM (active) | 6.74 µM (active)
